Measurements reported in PubChem BioAssay (Tox21).
Results filed as inconclusive are left out. Calls of active or inactive are those of the source. Unless noted, calls come from the whole dose curve; as a rule, active = well fitted curve in the direction sought with a large enough effect in the repeat runs; inconclusive = weak or mixed curves; inactive = no such curve, though single readings can be large; an effect the other way counts as inactive or inconclusive.

Tests used:
[1] = qHTS assay to identify small molecule that activate the aryl hydrocarbon receptor (AhR) signaling pathway - cell viability counter screen (AID 743086);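 note: HepG2 liver cells carrying the AhR DRE luciferase reporter; series mostly up to about 70 µM; nearly all actives have a fitted effect of over 45% in size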
Method in brief: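 HepG2-AhR-luc (HG2L7.5c1) cells, 4000/well, were preincubated 5 h at 37C, exposed to compound in qHTS format for 24 hr at 37C, then given CellTiter-Fluor for 30 min; viability was read as fluorescence in the reporter wells.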

[2] = biological target: Peroxisome proliferator-activated receptor gamma (Homo sapiens) (UniProt P37231); test: qHTS assay to identify small molecule agonists of the peroxisome proliferator-activated receptor gamma (PPARg) signaling pathway (AID 743094; active = well fitted activation curve with a large enough effect in the signal ratio in the repeat runs, not every such curve was filed as active; the % refers to the signal ratio)
Sequence of Peroxisome proliferator-activated receptor gamma (Homo sapiens) (P37231 whole entry, looked up): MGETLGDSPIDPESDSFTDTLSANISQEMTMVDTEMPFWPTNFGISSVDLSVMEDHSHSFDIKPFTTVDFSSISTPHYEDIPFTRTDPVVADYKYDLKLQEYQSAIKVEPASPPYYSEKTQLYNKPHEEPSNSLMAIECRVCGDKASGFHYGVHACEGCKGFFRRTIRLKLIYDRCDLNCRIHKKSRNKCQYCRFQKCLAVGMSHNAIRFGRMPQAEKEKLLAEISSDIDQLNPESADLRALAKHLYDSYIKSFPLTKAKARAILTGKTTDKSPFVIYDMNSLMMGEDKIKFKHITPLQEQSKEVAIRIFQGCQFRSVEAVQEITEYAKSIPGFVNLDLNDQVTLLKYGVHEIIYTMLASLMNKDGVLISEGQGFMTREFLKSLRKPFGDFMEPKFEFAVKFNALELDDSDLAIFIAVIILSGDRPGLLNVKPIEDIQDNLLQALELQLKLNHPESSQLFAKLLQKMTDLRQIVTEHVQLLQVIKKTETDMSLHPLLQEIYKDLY
Method in brief: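 Agonism was assessed in a beta-lactamase reporter system, HEK293H cells with a stably integrated UAS-bla construct under PPARg control; the 17 h treatment at 37C preceded a 1 h room-temperature FRET substrate read.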

[3] = biological target: Peroxisome proliferator-activated receptor gamma (Homo sapiens) (UniProt P37231); test: qHTS assay to identify small molecule antagonists of the peroxisome proliferator-activated receptor gamma (PPARg) signaling pathway (AID 743191; calls by dose curve; note: series mostly up to about 63 µM; nearly all actives have a fitted effect of over 30% in size)
Method in brief: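 GeneBLAzer PPARg UAS-bla HEK293H cells carrying a UAS-driven beta-lactamase reporter were plated at 3000 cells/well, preincubated 5 h at 37C, then given compound for 17 h at 37C; LiveBLAzer B/G FRET substrate was read after 1 h at room temperature.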

[4] = qHTS assay to identify small molecule antagonists of the peroxisome proliferator-activated receptor gamma (PPARg) signaling pathway - cell viability counter screen (AID 743194); note: nearly all actives have a fitted effect of over 55% in size
Method in brief: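 PPARg-UAS-bla HEK293H cells were plated, rested 5 h at 37 C, then treated with compounds plus rosiglitazone (50 nM final) for 17 h at 37 C; viability was then read by CellTiter-Glo luminescence after 30 min at room temperature.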

[5] = qHTS assay for small molecule agonists of the antioxidant response element (ARE) signaling pathway (AID 743202; active = well fitted activation curve with a large enough effect in the signal ratio in the repeat runs, not every such curve was filed as active; the % refers to the signal ratio)
Method in brief: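 Steps: seed ARE-bla HepG2 cells (2,000/well); incubate 5 h at 37 C; add compounds by pin tool; incubate 16 h at 37 C; add FRET substrate; read fluorescence after 2 h at RT.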

[6] = qHTS assay for small molecule activators of the heat shock response signaling pathway - cell viability counter screen (AID 743209); note: nearly all actives have a fitted effect of over 50% in size
Method in brief: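 Compounds dissolved in DMSO were added to overnight-plated HSE-bla HeLa cells and left 5 h at 37 C. Cell viability was quantified by luminescence using CellTiter-Glo.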

[7] = qHTS assay for small molecule activators of the heat shock response signaling pathway (AID 743210; active = well fitted activation curve with a large enough effect in the signal ratio in the repeat runs, with a control signal flat, not every such curve was filed as active; the % refers to the signal ratio;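 note: HeLa cells with beta-lactamase reporter driven by heat shock elements; series mostly up to about 63 µM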)
Method in brief: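 Activation of heat shock element-controlled beta-lactamase expression is measured in HeLa cells by LiveBLAzer FRET fluorescence, with compound exposure lasting 5 h at 37 C and substrate loading 2.5 h at room temperature.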

[8] = qHTS assay to identify small molecule agonists of the peroxisome proliferator-activated receptor delta (PPARd) signaling pathway - cell viability counter screen (AID 743211); note: nearly all actives have a fitted effect of over 55% in size
Method in brief: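 PPARd-bla HEK293H cells (UAS-beta-lactamase reporter) were treated with compounds for 17 h at 37 C. Viability was then read in the same wells by CellTiter-Glo luminescence after 30 min at room temperature.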

[9] = biological target: Peroxisome proliferator-activated receptor delta (Homo sapiens) (UniProt Q03181); test: qHTS assay to identify small molecule agonists of the peroxisome proliferator-activated receptor delta (PPARd) signaling pathway (AID 743212; calls by dose curve)
Sequence of Peroxisome proliferator-activated receptor delta (Homo sapiens) (Q03181 whole entry, looked up): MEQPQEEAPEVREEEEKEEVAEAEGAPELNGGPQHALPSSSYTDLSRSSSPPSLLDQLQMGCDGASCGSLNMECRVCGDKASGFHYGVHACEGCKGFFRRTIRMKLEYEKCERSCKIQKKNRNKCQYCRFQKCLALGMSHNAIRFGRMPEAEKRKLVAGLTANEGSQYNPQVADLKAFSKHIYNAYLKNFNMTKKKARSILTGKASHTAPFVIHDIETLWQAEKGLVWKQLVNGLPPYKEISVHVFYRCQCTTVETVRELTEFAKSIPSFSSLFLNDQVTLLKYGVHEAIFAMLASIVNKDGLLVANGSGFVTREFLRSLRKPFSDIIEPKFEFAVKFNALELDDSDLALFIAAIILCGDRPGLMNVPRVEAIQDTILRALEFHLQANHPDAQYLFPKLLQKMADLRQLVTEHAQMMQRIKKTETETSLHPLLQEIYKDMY
Method in brief: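 Cells expressing a UAS-driven beta-lactamase reporter (PPARd-bla HEK293H) were given test compounds after a 5 h settle and kept at 37 C. Reporter activity was then measured as FRET fluorescence using LiveBLAzer B/G substrate.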

[10] = qHTS assay to identify small molecule antagonists of the peroxisome proliferator-activated receptor delta (PPARd) signaling pathway - cell viability counter screen (AID 743213); note: nearly all actives have a fitted effect of over 50% in size
Method in brief: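 Viability counter-screen, qHTS format: PPARd-bla HEK293H, L165041 300 nM final, 17 h compound exposure at 37 C, CellTiter-Glo luminescence after 30 min RT.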

[11] = biological target: Peroxisome proliferator-activated receptor delta (Homo sapiens) (UniProt Q03181); test: qHTS assay to identify small molecule antagonists of the peroxisome proliferator-activated receptor delta (PPARd) signaling pathway (AID 743215; active = well fitted inhibition curve with a large enough effect in the signal ratio in the repeat runs, not every such curve was filed as active; the % refers to the signal ratio;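 note: cells stimulated with agonist L165041 at 300 nM final during compound exposure; series mostly up to about 62 µM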)
Method in brief: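 Here, a reporter line (HEK293H, beta-lactamase under a UAS) measures PPARd signaling. Compounds are tested against agonist L165041 at 300 nM final concentration over 17 h at 37 C, with fluorescence read after substrate.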

[12] = qHTS assay to identify small molecule antagonists of the farnesoid-X-receptor (FXR) signaling pathway - cell viability counter screen (AID 743221; active = well fitted cell-killing curve with a large enough effect in the repeat runs, not every such curve was filed as active; note: nearly all actives have a fitted effect of over 50% in size)
Method in brief: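 FXR-UAS-bla HEK 293T cells were treated with test compounds plus chenodeoxycholic acid (50 uM final) for 16 h at 37 C. Cell viability in the same wells was then read as CellTiter-Glo luminescence after 30 min at room temperature.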

[13] = biological target: Vitamin D3 receptor (Homo sapiens) (UniProt P11473); test: qHTS assay to identify small molecule agonists of the vitamin D receptor (VDR) signaling pathway (AID 743222; calls by dose curve)
Sequence of Vitamin D3 receptor (Homo sapiens) (P11473 whole entry, looked up): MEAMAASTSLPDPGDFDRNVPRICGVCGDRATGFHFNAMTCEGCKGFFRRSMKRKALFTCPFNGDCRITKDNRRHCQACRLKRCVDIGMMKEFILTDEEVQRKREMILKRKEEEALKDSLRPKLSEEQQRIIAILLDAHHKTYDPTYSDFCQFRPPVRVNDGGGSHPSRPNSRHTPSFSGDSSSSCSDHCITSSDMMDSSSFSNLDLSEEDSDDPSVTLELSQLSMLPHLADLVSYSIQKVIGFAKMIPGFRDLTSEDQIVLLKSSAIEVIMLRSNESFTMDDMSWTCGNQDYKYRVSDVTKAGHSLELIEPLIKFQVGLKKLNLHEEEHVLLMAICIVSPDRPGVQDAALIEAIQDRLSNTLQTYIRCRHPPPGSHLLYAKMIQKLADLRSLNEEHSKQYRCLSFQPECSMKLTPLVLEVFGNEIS
Method in brief: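 Tox21 cell reporter format: VDR-bla line, 16 h compound exposure in 5% CO2 at 37C, then fluorescence intensity after 2 h with LiveBLAzer B/G FRET substrate.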

[14] = biological target: Vitamin D3 receptor (Homo sapiens) (UniProt P11473); test: qHTS assay to identify small molecule antagonists of the vitamin D receptor (VDR) signaling pathway (AID 743223; active = well fitted inhibition curve with a large enough effect in the signal ratio in the repeat runs, not every such curve was filed as active; the % refers to the signal ratio)
Method in brief: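 VDR-bla cells were plated, incubated 4 h at 37C, then given compound and 1alpha,25-dihydroxyvitamin D3 (3 nM final). After 16 h at 37C, LiveBLAzer B/G FRET substrate was added for 2 h at room temperature and fluorescence read.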

[15] = qHTS assay for small molecule agonists of the antioxidant response element (ARE) signaling pathway - cell viability counter screen (AID 743203; calls by dose curve; note: nearly all actives have a fitted effect of over 55% in size)
Method in brief: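 ATP content via CellTiter-Glo luminescence served as the viability measure. Cells: ARE-bla HepG2, 2,000 per well. Exposure: 16 hrs, 37C/5% CO2.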

[16] = qHTS assay to identify small molecule agonists of the farnesoid-X-receptor (FXR) signaling pathway - cell viability counter screen (AID 743218); note: nearly all actives have a fitted effect of over 45% in size
Method in brief: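 Quantitative HTS counter screen measuring ATP-based viability via CellTiter-Glo luminescence in HEK 293T cells carrying a UAS-driven beta-lactamase reporter, after 16 h compound exposure at 37 C.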

[17] = qHTS assay to identify aromatase inhibitors - cell viability counter screen (AID 743084);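 note: cells stimulated with testosterone during compound exposure; nearly all actives have a fitted effect of over 55% in size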
[18] = biological target: Bile acid receptor (Homo sapiens) (UniProt Q96RI1); test: qHTS assay to identify small molecule antagonists of the farnesoid-X-receptor (FXR) signaling pathway (AID 743217; active = well fitted inhibition curve with a large enough effect in the signal ratio in the repeat runs, not every such curve was filed as active; the % refers to the signal ratio)
Sequence of Bile acid receptor (Homo sapiens) (Q96RI1 whole entry, looked up): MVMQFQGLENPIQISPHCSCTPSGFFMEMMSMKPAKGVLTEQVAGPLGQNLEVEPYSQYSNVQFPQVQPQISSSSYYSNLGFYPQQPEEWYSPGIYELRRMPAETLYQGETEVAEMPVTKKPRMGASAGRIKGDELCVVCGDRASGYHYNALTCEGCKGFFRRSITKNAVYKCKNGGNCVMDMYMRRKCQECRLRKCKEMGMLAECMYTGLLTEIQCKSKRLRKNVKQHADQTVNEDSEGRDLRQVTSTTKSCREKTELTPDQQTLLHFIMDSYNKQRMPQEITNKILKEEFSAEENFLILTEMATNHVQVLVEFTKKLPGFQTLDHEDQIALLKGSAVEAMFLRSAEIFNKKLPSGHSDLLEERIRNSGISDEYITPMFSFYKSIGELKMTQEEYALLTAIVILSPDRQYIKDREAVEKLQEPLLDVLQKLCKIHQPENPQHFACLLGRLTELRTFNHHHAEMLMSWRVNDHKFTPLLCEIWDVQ
Method in brief: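 Test compounds are pin-transferred onto FXR-bla HEK 293T cells, then chenodeoxycholic acid is added at 50 uM final. After 16 h at 37 °C, LiveBLAzer B/G substrate is applied for 2 h at room temperature and fluorescence read.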

[19] = biological target: Bile acid receptor (Homo sapiens) (UniProt Q96RI1); test: qHTS assay to identify small molecule agonists of the farnesoid-X-receptor (FXR) signaling pathway (AID 743220; active = well fitted activation curve with a large enough effect in the signal ratio in the repeat runs, not every such curve was filed as active; the % refers to the signal ratio)
Method in brief: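 FXR-UAS-bla HEK 293T cells carrying a UAS-driven beta-lactamase reporter were plated for 5 h at 37C/5% CO2, then exposed to DMSO-dissolved Tox21 10K compounds for 16 h at 37C. A LiveBLAzer B/G FRET substrate was loaded for 2 h at room temperature before fluorescence reading.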

[20] = biological target: Aryl hydrocarbon receptor (Homo sapiens) (UniProt P35869); test: qHTS assay to identify small molecule that activate the aryl hydrocarbon receptor (AhR) signaling pathway (AID 743085);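 note: HG2L7.5c1 human HepG2 liver cells with stably integrated DRE-driven firefly reporter; series mostly up to about 70 µM; nearly all actives have a fitted effect of over 15% in size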
Sequence of Aryl hydrocarbon receptor (Homo sapiens) (P35869 whole entry, looked up): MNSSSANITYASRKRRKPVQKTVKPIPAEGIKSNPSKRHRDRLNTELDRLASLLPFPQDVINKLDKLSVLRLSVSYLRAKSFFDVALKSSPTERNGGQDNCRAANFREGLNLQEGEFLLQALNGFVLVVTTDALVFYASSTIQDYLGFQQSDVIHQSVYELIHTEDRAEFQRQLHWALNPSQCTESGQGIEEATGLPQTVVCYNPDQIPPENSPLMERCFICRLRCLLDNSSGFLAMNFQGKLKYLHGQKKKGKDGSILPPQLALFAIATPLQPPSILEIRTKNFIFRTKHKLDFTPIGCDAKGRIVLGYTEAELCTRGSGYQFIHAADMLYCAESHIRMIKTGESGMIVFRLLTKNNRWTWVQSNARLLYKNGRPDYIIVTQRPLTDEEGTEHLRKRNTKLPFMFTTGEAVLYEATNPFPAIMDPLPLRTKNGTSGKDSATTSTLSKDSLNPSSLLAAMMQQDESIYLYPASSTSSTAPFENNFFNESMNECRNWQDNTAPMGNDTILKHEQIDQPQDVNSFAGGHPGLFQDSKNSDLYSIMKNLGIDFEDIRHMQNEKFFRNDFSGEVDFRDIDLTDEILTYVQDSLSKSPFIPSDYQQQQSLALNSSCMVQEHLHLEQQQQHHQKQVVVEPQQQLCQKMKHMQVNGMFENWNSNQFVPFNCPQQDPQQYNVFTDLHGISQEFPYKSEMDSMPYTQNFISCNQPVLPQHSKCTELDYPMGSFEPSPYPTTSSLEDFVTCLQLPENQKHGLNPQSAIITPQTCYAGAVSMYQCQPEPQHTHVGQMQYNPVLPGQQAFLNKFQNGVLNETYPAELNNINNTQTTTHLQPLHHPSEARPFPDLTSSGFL
Method in brief: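 HepG2 cells (HG2L7.5c1) stably carrying a firefly luciferase reporter driven by 20 dioxin responsive elements were exposed to compound for 24 h at 37C after a 5 h settling period; luminescence rise (ONE-Glo) indicated activation.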

Measured: Potency

CCOC(=O)C(=O)OCC
not listed: [15] | [16] | [17] | [18] | [19] | [20]
inactive: all other assays above

CN1N=C(C(N)=O)CCC1=O
not listed: [1] | [2] | [11] | [14] | [17] | [18] | [19] | [20]
inactive: all other assays above

COc1nc(N)nc2c1ncn2[C@@H]1O[C@H](CO)[C@@H](O)[C@@H]1O
inactive: [17] | [4] | [5] | [15] | [6] | [7] | [8] | [16] | [12] | [13] | [14]

COc1ccc2c(c1)CCCC2=O
not listed: [1] | [2] | [9] | [11] | [17] | [20]
inactive: all other assays above

CCc1cccc2c(CCO)c[nH]c12
not listed: [1] | [2] | [9] | [17] | [18] | [19] | [20]
inactive: all other assays above

C=C1CC[C@H]2C[C@@H]1C2(C)C
not listed: [1] | [3] | [11] | [15] | [16] | [18] | [19] | [20]
inactive: all other assays above

Cc1sccc1Br
not listed: [1] | [2] | [9] | [11] | [17] | [20]
inactive: all other assays above

CCOC(=O)[C@H](CCc1ccccc1)N[C@@H](C)C(=O)N1[C@H](C(=O)O)C[C@@H]2CCC[C@@H]21
not listed: [1] | [15] | [16] | [18] | [19] | [20]
inactive: all other assays above

Cc1cc(O)cc2c1O[C@](C)(CCC[C@H](C)CCC[C@H](C)CCCC(C)C)CC2
not listed: [3] | [8] | [9] | [10] | [11] | [20]
inactive: all other assays above

CC(=O)OCC(=O)[C@@]1(O)CC[C@H]2[C@@H]3CCC4=CC(=O)CC[C@]4(C)[C@H]3C(=O)C[C@@]21C
inactive: [17] | [1] | [4] | [15] | [8] | [9] | [10] | [16]

CC(NC(CCc1ccccc1)C(=O)O)C(=O)N1C(=O)N(C)CC1C(=O)O (stereo not given)
not listed: [1] | [2] | [11] | [16] | [17] | [20]
inactive: all other assays above

CCS(=O)(=O)c1ccc(OC)c(C(=O)OC)c1
not listed: [1] | [2] | [3] | [13] | [14] | [17] | [20]
inactive: all other assays above

CC(C)NCC(O)c1ccc(NS(C)(=O)=O)cc1 (stereo not given)
not listed: [2] | [3] | [15] | [17] | [18] | [19] | [20]
inactive: all other assays above

CCCCCCCCS(=O)(=O)Cl
not listed: [5] | [11] | [15] | [16] | [17] | [18] | [19]
inactive: all other assays above

CCN(CC)CCOCCOC(=O)C1(c2ccccc2)CCCC1
not listed: [1] | [3] | [9] | [11] | [13] | [14] | [16] | [17]
inactive: all other assays above

Cc1cnc(NS(=O)(=O)c2ccc(N)cc2)nc1
not listed: [1] | [2] | [3] | [17] | [18] | [19] | [20]
inactive: all other assays above

NS(=O)(=O)c1cc(C(=O)NN2C[C@H]3[C@H]4CCC(C4)[C@H]3C2)ccc1Cl
inactive: [4] | [5] | [15] | [6] | [7] | [8] | [10] | [16] | [12]

CCOC(=O)c1cccc(N)c1
not listed: [2] | [3] | [18] | [19] | [20]
inactive: all other assays above

NC(=O)c1cn(Cc2c(F)cccc2F)nn1
not listed: [1] | [2] | [3] | [11] | [17] | [20]
inactive: all other assays above

CC/C=C\CC/C=C/C(OCC)OCC
inactive: [4] | [15] | [6] | [8] | [9] | [10] | [16] | [12]
